Most compounds without a hit are left out; they make up all but 7.5% or so of the library.
SMN2 splice up – SMN2 splice variant enhancement; HEK293 SMN2-luciferase splicing reporter, luminescence, 30-36 h; Potency, µM (doses to about 46.1 µM), for the others: top-dose activity change, positive = activation, hits mostly activators; 210,000 compounds, 2.8% hits; AID 1458; note: % of control where 0% means no effect; nearly all actives have a fitted effect of over 55% in size
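qHTS luciferase splicing reporter: luminescence rises when SMN2 exon 7 is included in transfected HEK293 cells. Compound exposure lasted 30-36 h at 37C, with 4.5 mM final sodium butyrate as control, followed by a ONE-Glo read.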
ELG1 genotox – inducers of genotoxicity in HEK293T ELG1-luciferase cells. 330,000 compounds, 1.3% hits. AID 504466. HEK293T ELG1-luciferase reporter, luminescence, 16 h. Potency, µM (doses to about 46 µM), for the others: top-dose activity change, positive = activation, hits mostly activators; note: % of control where 0% means no effect; nearly all actives have a fitted effect of over 60% in size
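After overnight (16 hr) compound treatment at 37 °C, ELG1-luciferase HEK293T cells were lysed with ONE-Glo; luminescence quantified 30 min later at room temperature.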
NPC1 promoter act – NPC1 promoter activation; Huh7 NPC1 promoter luciferase reporter, 24 h; Potency, µM (top dose mostly 9.22 µM), for the others: at the top dose activation, hits mostly activators; 320,000 compounds, 2.4% hits; note: % of control where 0% means no effect; nearly all actives have a fitted effect of over 60% in size
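Luminescence from an NPC1 promoter-driven luciferase reporter in stably transfected Huh7 cells was measured after 24 h compound treatment at 37 °C, followed by 10 min ambient incubation with luciferase detection reagent.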
Rab9 prom act – activates the Rab9 promoter; Huh7 Rab9 promoter-luciferase reporter, luminescence, 24 h; Potency, µM (series often up to 9.22 µM), inactives show top-dose activation, negative = inhibition, usual class: activators; 320,000 compounds, 2.8% hits; AID 485297; note: % of control where 0% means no effect; nearly all actives have a fitted effect of over 60% in size
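Cell-based reporter: Huh7 stable for Rab9 promoter-driven luciferase, plated in reduced-serum medium with 10% FBS at 1500 cells/well, compound-treated 24 h at 37 °C, luminescence read after 10 min reagent.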
FLuc counter – firefly luciferase modulation, counter-screen for miR-21 project | AID 588342 | Potency, µM (highest dose often 57.5 µM), inactives show at the top dose activity change, negative = inhibition, actives largely listed as inhibitors | purified FLuc, Km substrates, luminescence inhibition | 360,000 compounds, 6.9% hits;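 note: plate controls were vehicle for no effect and reference inhibitor for full effect; nearly all actives have a fitted effect of over 55% in size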
Target sequence (P08659 whole entry, looked up): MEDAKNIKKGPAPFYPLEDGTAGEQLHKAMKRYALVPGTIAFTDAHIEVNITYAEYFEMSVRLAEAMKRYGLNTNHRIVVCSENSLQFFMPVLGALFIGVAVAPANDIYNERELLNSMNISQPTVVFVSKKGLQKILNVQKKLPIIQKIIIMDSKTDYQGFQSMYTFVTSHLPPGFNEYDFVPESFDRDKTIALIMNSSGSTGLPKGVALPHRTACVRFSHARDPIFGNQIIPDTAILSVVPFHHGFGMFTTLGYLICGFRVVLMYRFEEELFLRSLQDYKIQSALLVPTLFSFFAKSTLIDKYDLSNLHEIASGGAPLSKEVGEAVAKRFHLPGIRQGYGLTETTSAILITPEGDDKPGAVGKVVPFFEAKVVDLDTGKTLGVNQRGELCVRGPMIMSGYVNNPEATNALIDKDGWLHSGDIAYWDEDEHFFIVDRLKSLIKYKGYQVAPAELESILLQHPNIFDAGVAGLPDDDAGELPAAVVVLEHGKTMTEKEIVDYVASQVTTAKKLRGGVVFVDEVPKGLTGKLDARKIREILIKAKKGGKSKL
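Biochemical qHTS of compounds, final roughly 60 µM downward over six points, against 10 nM purified firefly luciferase using Km concentrations of substrates (10 uM D-luciferin, 10 uM ATP) in Tris acetate pH 7.5 buffer; luminescence output.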
* hit, by the source's call; ? = inconclusive; · = not tested or not shown; [ ] = another dose, or the depositor's remark. Calls come from the whole dose curve; as a rule, active = well fitted curve in the direction sought with a large enough effect; inconclusive = small, poorly fitted or top-dose-only effect, or another doubt; inactive = no such curve, though single readings can be large; an effect the other way counts as inactive or inconclusive. Potency is the fitted concentration of half-maximal effect.

SMILES	SMN2 splice up	ELG1 genotox	NPC1 promoter act	Rab9 prom act	FLuc counter
c1cncc(-c2nnc(-c3ccco3)o2)c1	22.4%	?	-2.2%	-5.6%	-0.4%
CCOc1ccc(CCNC(=O)c2ccc3c(=O)[nH]c4c(C(=O)NC(C)C)sc(=S)n4c3c2)cc1	·	-13.1%	1.9%	-0.1%	16.9µM*
Sc1oc(-c2ccccc2)cc1C=Nc1ccccc1	-21.5%	11.6µM*	0.5%	6.3%	2.13µM*
Cc1c(C(=O)OCc2ccc(F)cc2)sc2nc3n(c(=O)c12)CCC3	·	7.5%	4.0%	26.1%	15.1µM*
N#Cc1ccc2c(c1)C[C@]1(c3ccsc3)Oc3c(c(=O)oc4ccc(F)cc34)C2O1	·	·	-3.4%[1.84 µM]	-6.9%[1.84 µM]	?
Cc1cc(C(=O)COc2cccc(-n3cnnn3)c2)c(C)n1-c1ccccc1	-32.3%	-9.5%	2.7%	23.4%	3.01µM*
CC1CCCC(C)N1S(=O)(=O)c1ccc(NC(=O)CCn2cnc3ccccc3c2=O)cc1 (stereo not given)	-3.5%	-5.9%	1.7%	-4.8%	2.1%
COC(=O)c1cccc(NC(=O)NC23CC4CC(CC(C4)C2)C3)c1	11.0%	?	20.6%	24.1%	9.53µM*
Cc1ccc(S(=O)(=O)Oc2ccc(C)cc2/C=N/N=C2\NC(=O)C(C)S2)cc1 (stereo not given)	-7.8%	?	11.1%	?	9.53µM*
CC(=O)NC12CC3CC(C1)CC(C(=O)N1CCN(S(=O)(=O)c4ccc(C(C)C)cc4)CC1)(C3)C2	·	0.6%	1.7%	-1.5%	2.8%
COc1cc(NC(=O)c2ccc(Br)o2)ccc1NC(=O)C(C)C	-24.7%	-1.1%	-1.3%	-2.6%	-14.8%
COc1ccc(C2(c3ccc(OC)cc3)NC(=O)N(CC(=O)Nc3ccccc3)C2=O)cc1	·	-11.6%	1.3%	-3.6%	1.7%
O=C(O)c1cncc(C#CCC2CCCCC2)c1	·	0.7%	?	2.82µM*	?
CCCCOc1ccc(NC(=O)c2cnc(C)cn2)cc1	-4.9%	?	27.8%	7.3%	?
O=C(NC1CCCc2ccccc21)c1ccc([N+](=O)[O-])cc1 (stereo not given)	·	-3.9%	-1.3%	5.8%	-1.8%
COc1ccc(-c2csc(C)n2)cc1	-5.3%	19.6%	11.6%	11.5%	19µM*
CC1=NN(c2cccc(F)c2)C(=O)/C1=C/c1ccc(N(C)C)cc1	·	-3.3%	11.0%	5.9%	5.36µM*
O=C(NOCc1ccccc1)c1ccc(Cl)cc1Cl	·	?	0.562µM*	0.398µM*	1.35µM*
CCN(CC)C(=O)c1cc2c(=O)n3ccccc3nc2s1	?	16.4µM*	24.2%	28.6%	?
CN(C)S(=O)(=O)c1cccc(NC(=O)COC(=O)CCSc2ccc(Cl)cc2)c1	-4.2%	0.9%	-1.9%	1.9%	21.3µM*
CCCOc1ccc(-c2nn(-c3ccccc3)cc2C2NC(=O)NC(C)=C2C(=O)OC)cc1 (stereo not given)	-5.3%	·	·	·	?
CCCNc1ncnc2nc[nH]c12	-19.4%	-9.7%	-7.9%	-7.5%	-0.8%
CCOC(=O)c1ccc(Nc2ncnc3c2cnn3C)cc1	·	11.5%	1.8%	2.7%	-13.8%
Nc1nc(-c2ccc3c(c2)OCCO3)cs1	15.8µM*	20.6µM*	3.55µM*	3.55µM*	9.53µM*
O=C(CCc1ccccc1)Nc1cccnc1Cl	·	9.1%	15.8%	24.9%	-14.7%
SMILES	SMN2 splice up	ELG1 genotox	NPC1 promoter act	Rab9 prom act	FLuc counter
CCOc1ccc(NC(=O)C2(c3ccc(OC)c(OC)c3)CCCC2)cc1	-16.5%	-2.6%	1.5%	-0.5%	0.6%
CN1CCN(C(=S)NC(=O)c2ccc(C(C)(C)C)cc2)CC1	-1.0%	1.0%	-1.8%	-0.3%	?
Cc1sc2nc(-c3ccc(Br)cc3)oc(=O)c2c1C	·	-3.2%	?	6.9%	2.69µM*
CCc1cc2c(Sc3nc4ccccc4s3)ncnc2s1	·	0.3%	-22.7%	-2.5%[1.84 µM]	10.7µM*
CCn1cc(Br)c(C(=O)Nc2ccc(Cl)cc2Cl)n1	-25.5%	?	-4.2%	-0.1%	?
c1cncc(-c2nc(-c3ccc4c(c3)OCO4)cs2)c1	·	?	2.82µM*	1.58µM*	4.78µM*
CC1CCCC(C)N1C(=O)c1cc(-c2cccs2)on1 (stereo not given)	?	12.1%	17.4%	28.2%	?
CCC(=O)NC(=S)Nc1cccc(NC(=O)c2ccccc2C)c1	2.5%	-1.3%	-3.0%	-4.7%	?
N/C(=N\OC(=O)CC1CCCCC1)c1ccc(Br)cc1	·	27.8%	1.8%	-0.1%	?
NNC(=O)C=C1CCN(c2ncc(C(F)(F)F)cc2Cl)CC1	-64.0%	-1.0%	-1.9%	11.9%	-2.3%
Clc1cc2nc(-c3cccnc3Cl)[nH]c2cc1Cl	·	4.61µM*	0.891µM*	?	3.01µM*
Cc1ccsc1/C=N/Nc1ncnc2nc[nH]c12	11.2µM*	14.6µM*	2.51µM*	3.55µM*	19µM*
O=C(CSc1ccc(-c2ccccn2)nn1)Nc1ccc(F)c(F)c1	·	?	-1.2%	-9.7%	13.5µM*
COc1cc(/C=N/NC(=O)c2ccc(C)nc2)cc([N+](=O)[O-])c1O	2.3%	-2.5%	-0.5%	1.6%	21.3µM*
O=C(Nc1nccs1)c1cccc(N2C(=O)C3C4C=CC(C4)C3C2=O)c1 (stereo not given)	-7.7%	-4.6%	1.1%	1.0%	-23.4%
CCc1noc(C)c1C(=O)N(CC)CC(=O)Nc1ccccc1C(F)(F)F	·	3.3%	-0.2%	-4.5%	-22.5%
CCCC(=O)N1CC(=O)Nc2ccc(C)cc2C1c1ccc(F)cc1 (stereo not given)	·	0.9%	-0.2%	-0.4%	5.3%
Cc1cccc(C(=O)NNC(=O)c2ccc(Cl)cc2)c1O	15.8µM*	9.2µM*	?	?	10.7µM*
N#Cc1c(-n2cccc2/C=N/O)sc2c1CCCC2	-21.5%	-2.1%	-0.2%	-9.1%	5.9%
O=C(CCc1nc2cccnc2n1Cc1ccccc1)N1CCOCC1	2.3%	1.1%	1.0%	-4.2%	1.3%
COc1ccc(-c2nc3ccccc3o2)cc1NC(=O)c1cccnc1	-0.7%	·	·	·	10.7µM*
C#CCn1c(=NC(=O)c2ccco2)sc2cccc(Cl)c21	·	?	0.6%	4.9%	-2.5%
N#CC1=C2C=Cc3ccccc3N2CCCC1=O	23.1%	?	2.24µM*	2.82µM*	10.7µM*
CCN(C(=O)COC(=O)CNC(=O)c1cccc(C)c1)c1c(N)n(Cc2ccccc2)c(=O)[nH]c1=O	·	6.4%	-2.9%	3.3%	-0.2%
CC(C)c1ccc(CCNC(=O)c2cccc(S(=O)(=O)N3CCN(C)CC3)c2)cc1	·	-20.4%	-1.7%	2.7%	-2.4%
CC(=O)c1cccc(NC(=O)c2cc(-c3ccco3)on2)c1	·	?	-3.4%	3.5%	2.39µM*

Screening data: PubChem, National Center for Advancing Translational Sciences (NCATS)
